Where “and” joins values, the source holds several entries; their conditions need not be identical. Equal entries are not always repeated. Structures can show the parent of a compound that is named as a salt.
How the values were obtained:
Experiment in all cases: cell viability relative to vehicle control; higher = less cytotoxic
Settings in all cases: 10 µM
[1] = system: K562
Method in brief: (§1)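 CRISPR-edited SRSF2 P95 mutant and isogenic wild-type clones of four leukaemia lines were screened against Selleck bioactive, kinase and epigenetic probe libraries, with identity-inconsistent compounds removed. Compounds were acoustically dispensed into 384-well plates at a single 10 µM dose, with 2000 cells in 50 µL medium per well. After 48 h, supernatant was removed and CellTiter-Glo luminescence was read. Viability was expressed as percent of the on-plate DMSO vehicle control, analysed in Genedata Screener.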

[2] = system: MARIMO
Method in brief: as §1

[3] = system: MOLM14
Method in brief: as §1

[4] = system: OCI-AML2
Method in brief: as §1

| Compound | cell viability ([1]; SRSF2 genotype: SRSF2 P95H/wt) | cell viability ([1]; SRSF2 genotype: SRSF2 wt/wt) | cell viability ([2]; SRSF2 genotype: SRSF2 P95H/wt) | cell viability ([2]; SRSF2 genotype: SRSF2 wt/wt) | cell viability ([3]; SRSF2 genotype: SRSF2 P95H/wt) | cell viability ([3]; SRSF2 genotype: SRSF2 wt/wt) | cell viability ([4]; SRSF2 genotype: P95H/wt) | cell viability ([4]; SRSF2 genotype: wt/wt) |
| --- | --- | --- | --- | --- | --- | --- | --- | --- |
| CC[C@@H]1/C=C(\C)C[C@H](C)C[C@H](OC)[C@H]2O[C@@](O)(C(=O)C(=O)N3CCCC[C@H]3C(=O)O[C@H](/C(C)=C/[C@@H]3CC[C@H](Cl)[C@H](OC)C3)[C@H](C)[C@@H](O)CC1=O)[C@H](C)C[C@@H]2OC [Pimecrolimus] | 66% and 70.4% | 64.5% | 80.5% | 70.7% | 65.7% | 67.3% | 58.1% | 57.8% |
| CN1c2cc(O)c(N=NC(N)=O)cc2CC1S(=O)(=O)O (stereo not given) [Carbazochrome sodium sulfonate] | 99.4% and 97% | 95.2% | 92.7% | 98.7% | 97% | 99.3% | 99.1% | 106% |
| CN(C)C(=O)c1cc2cnc(Nc3ccc(N4CCNCC4)cn3)nc2n1C1CCCC1 [Ribociclib (LEE011)] | 96.4% and 111% | 110% | 68% | 64.7% | 54.2% | 46% | 62% | 57% |
| Cc1cc(OCc2nnc(SC3CCCC3)n2-c2cccnc2)ccc1-c1ccc(S(C)(=O)=O)cc1 | 0.65% and 0.74% | 1.74% | 0.85% | 1.72% | 0.25% | 0.26% | 0.24% | 0.79% |
| C[C@@]12C[C@@]3(O)O[C@@H](O1)[C@]1(COC(=O)c4ccccc4)[C@H]3C[C@@]12O[C@@H]1O[C@H](CO)[C@@H](O)[C@H](O)[C@H]1O [Paeoniflorin] | 100% and 109% | 102% | 101% | 101% | 107% | 111% | 112% | 97.3% |
| Nc1ncnc2n[nH]c(Nc3ccc(F)cc3)c12 | 86.7% and 96.4% | 82.6% | 70% | 67.5% | 69.2% | 71.8% | 65.5% | 63.8% |
| O=C(Nc1ccccc1Br)N[C@@H]1CCN(c2ccc(C(F)(F)F)cn2)C1 | 88.5% and 90.8% | 91.5% | 89.3% | 101% | 98.5% | 99.3% | 78.4% | 89.7% |
| CC[C@H]1OC(=O)[C@H](C)[C@@H](O[C@H]2C[C@@](C)(OC)[C@@H](O)[C@H](C)O2)[C@H](C)[C@@H](O[C@@H]2O[C@H](C)C[C@H](N(C)C)[C@H]2O)[C@](C)(O)C[C@@H](C)CN[C@H](C)[C@@H](O)[C@]1(C)O [Azathramycin] | 104% and 112% | 115% | 107% | 104% | 109% | 108% | 111% | 97.8% |
| O=C(NCC1(c2nc(-c3ccccc3)cs2)CCOCC1)c1cccc(-c2noc(C(F)(F)F)n2)c1 | 82.1% and 90.7% | 86.5% | 86.5% | 85.5% | 87.9% | 97.8% | 75.7% | 79.3% |
| Cc1ccc(C=O)o1 [5-Methyl furfural] | 104% | 95.7% | 99.8% | 94.2% | 99.1% | 101% | 103% | 103% |
| O=C(/C=C/c1ccc(O)c2c1[C@H](C(=O)O)[C@@H](c1ccc(O)c(O)c1)O2)O[C@H](Cc1ccc(O)c(O)c1)C(=O)O [Lithospermic acid] | 96.8% and 101% | 96% | 97.9% | 88.7% | 104% | 99.9% | 88.6% | 97.6% |
| O=C(CCCN1CCC(O)(c2ccc(Cl)cc2)CC1)c1ccc(F)cc1 [Haloperidol (Haldol)] | 87.7% and 94.9% | 94.5% | 73.9% | 85.3% | 84.8% | 91% | 84.2% | 91% |
| CN(C)Cc1cccc(N=C(c2ccccc2)c2c(O)[nH]c3cc(C(N)=O)ccc23)c1 | 80.6% and 81.5% | 78.9% | 72.2% | 83.8% | 11% | 15.9% | 23.9% | 31.1% |
| CN1CCN(c2c(F)cc3c(=O)c(C(=O)O)cn4c3c2OCN4C)CC1 [Marbofloxacin] | 100% and 108% | 105% | 102% | 109% | 103% | 100% | 104% | 110% |
| CNCCC(Oc1ccc(C(F)(F)F)cc1)c1ccccc1 (stereo not given) [Fluoxetine HCl] | 75.2% and 82.5% | 88.8% | 63.5% | 75.2% | 68.8% | 81.6% | 63.1% | 74.1% |
| NS(=O)(=O)NCCNc1nonc1/C(=N/O)Nc1ccc(F)c(Br)c1 | 97.2% and 102% | 95.5% | 102% | 104% | 103% | 100% | 106% | 109% |
| CC(=O)N1c2ccc(-c3ccc(C(=O)O)cc3)cc2[C@H](Nc2ccc(Cl)cc2)C[C@@H]1C | 59.6% and 63.6% | 74.7% | 23.6% | 28.7% | 16.3% | 14.4% | 7.87% | 17.8% |
| COc1cc(C=O)c([N+](=O)[O-])cc1OC | 104% | 110% | 95.3% | 92.6% | 95.8% | 109% | 111% | 125% |
| CO/N=C(\C(=O)N[C@@H]1C(=O)N2C(C(=O)[O-])=C(C[n+]3ccn4ncccc43)CS[C@H]12)c1nsc(N)n1 [Cefozopran hydrochloride] | 108% and 99.3% | 101% | 100% | 114% | 99.4% | 106% | 95.2% | 95.9% |
| Cc1nc(=O)c2cc(CN(C)c3ccc(C(=O)N[C@@H](CCC(=O)O)C(=O)O)s3)ccc2[nH]1 [Raltitrexed (Tomudex)] | 94.9% and 108% | 58.7% | 94.3% | 105% | 104% | 80.6% | 106% | 118% |

| Compound | cell viability ([1]; SRSF2 genotype: SRSF2 P95H/wt) | cell viability ([1]; SRSF2 genotype: SRSF2 wt/wt) | cell viability ([2]; SRSF2 genotype: SRSF2 P95H/wt) | cell viability ([2]; SRSF2 genotype: SRSF2 wt/wt) | cell viability ([3]; SRSF2 genotype: SRSF2 P95H/wt) | cell viability ([3]; SRSF2 genotype: SRSF2 wt/wt) | cell viability ([4]; SRSF2 genotype: P95H/wt) | cell viability ([4]; SRSF2 genotype: wt/wt) |
| --- | --- | --- | --- | --- | --- | --- | --- | --- |
| CC(C)c1cc(-c2ccc(F)c3ccccc23)nc(N)n1 | 95.5% and 96.7% | 94.9% | 89.5% | 98.3% | 93.1% | 97.9% | 89.7% | 101% |
| CCN[C@H]1CN(CCCOC)S(=O)(=O)c2sc(S(N)(=O)=O)cc21 [Brinzolamide] | 87.4% and 79.5% | 85.7% | 83.7% | 88.2% | 83.2% | 86.5% | 84.2% | 90.2% |
| C[C@H](Cc1cc2c(c(C(N)=O)c1)N(CCCO)CC2)NCCOc1ccccc1OCC(F)(F)F [Silodosin] | 81.7% and 88.2% | 87.5% | 86.2% | 85.6% | 87.2% | 89.5% | 74.7% | 80% |
| C=CCc1ccc(O)c(-c2ccc(O)c(CC=C)c2)c1 [Honokiol] | 84.9% and 87.5% | 83.8% | 84.5% | 92.7% | 85.5% | 98.9% | 66.7% | 72.3% |
| C=C(C)[C@@H]1CC[C@]2(C=O)CC[C@]3(C)[C@H](CC[C@@H]4[C@@]5(C)CC[C@H](O)C(C)(C)[C@@H]5CC[C@]43C)[C@@H]12 [Betulinicaldehyde] | 101% and 97.2% | 102% | 95.1% | 94.2% | 103% | 98% | 94.5% | 92% |
| OCC(O)C(O)CO (stereo not given) [Erythritol] | 100% and 105% | 99.9% | 98.4% | 106% | 101% | 101% | 98.2% | 110% |
| COc1cc(C(=O)NS(=O)(=O)c2ccccc2C)ccc1Cc1cn(C)c2ccc(NC(=O)OC3CCCC3)cc12 [Zafirlukast (Accolate)] | 97.3% and 96.5% | 92.8% | 96% | 110% | 94.3% | 97% | 94.4% | 104% |
| O=C(Nc1cccc2c(=O)cc(-c3nnn[nH]3)oc12)c1ccc(OCCCCc2ccccc2)cc1 [Pranlukast] | 103% | 104% | 106% | 114% | 101% | 104% | 105% | 113% |
| CN[C@@H](C)C(=O)N[C@H]1CN(C(=O)CC(C)C)CC[C@H]2CC[C@@H](C(=O)NC(c3ccccc3)c3ccccc3)N2C1=O | 69.6% and 74.7% | 72.8% | 64.5% | 46.6% | 0.57% | 0.76% | 60.2% | 39.2% |
| Cn1cc(/C=C2\C(=O)Nc3cccnc32)c2ccccc21 | 98% and 98.2% | 96.4% | 91.2% | 94.3% | 25.7% | 22.9% | 49.4% | 56.2% |
| O=C(O)CC[C@H]1CC[C@@](c2cc(F)ccc2F)(S(=O)(=O)c2ccc(Cl)cc2)CC1 | 102% and 101% | 97.9% | 91.6% | 92.1% | 98.3% | 99.2% | 102% | 97% |
| CC(=O)O[C@H]1CC/C(C)=C/CC/C(C)=C/C[C@]2(C(C)C)CC[C@@]1(C)O2 [Incensole acetate] | 85.8% and 85.7% | 91.2% | 85.1% | 89.2% | 68.8% | 67.7% | 84.1% | 85.2% |
| O=C(/C=C\n1cnc(-c2cc(C(F)(F)F)cc(C(F)(F)F)c2)n1)NNc1cnccn1 [Selinexor (KPT-330)] | 8.08% and 19.9% | 13.9% | 22.6% | 22.3% | 2.17% | 1.26% | 6.48% | 11.4% |
| COc1cc2c(cc1OC)-c1cc3ccc(OC)c(OC)c3c[n+]1CC2 [Palmatine chloride] | 82.8% and 81.3% | 75.1% | 81% | 93% | 82.6% | 86% | 81.9% | 80.9% |
| C=C1CC23CCC4C(C)(C(=O)OC5OC(CO)C(O)C(O)C5O)CCCC4(C)C2CCC1(OC1OC(CO)C(O)C(OC2OC(CO)C(O)C(O)C2O)C1OC1OC(C)C(O)C(O)C1O)C3 (stereo not given) [Rebaudioside C] | 101% and 99.8% | 106% | 108% | 111% | 106% | 103% | 112% | 101% |
| CC(C)c1ccccc1Cc1cc(C(=O)Nc2ccc(S(=O)(=O)c3ccccc3C(C)(C)C)cc2)c(O)c(O)c1O | 8.56% and 5.5% | 7.92% | 17.6% | 18.2% | 4.45% | 1.48% | 2.91% | 8.83% |
| CCCc1cc(-c2nc(-c3ccc(C)cc3)cs2)ccn1 [Fatostatin] | 22.9% and 30.5% | 39% | 46.2% | 36% | 51.6% | 35.5% | 34.2% | 35.4% |
| C[Si](C)(C)CCOCn1ccc2c(-c3cn[nH]c3)ncnc21 | 98.4% and 99.6% | 109% | 98.6% | 106% | 95.9% | 106% | 100% | 99% |
| CNC(=O)CN1CCC(Oc2cc3c(Nc4cccc(Cl)c4F)ncnc3cc2OC)CC1 | 85.2% and 96% | 91.9% | 93.6% | 100% | 79.5% | 93.1% | 73.8% | 79.5% |
| COc1ccc(-c2nc3cc(C4=NNC(=O)CC4C)ccc3[nH]2)cc1 (stereo not given) [Pimobendan (Vetmedin)] | 59.4% and 65.2% | 68.4% | 65.5% | 57.5% | 68% | 83.6% | 89.3% | 84.4% |

From the supplement of paper PMC10981050
